# Data: ChEMBL document CHEMBL1201862, “PubChem BioAssay data set” (2004)
# Biological target: T1, Thyroid hormone receptor beta (Homo sapiens) (UniProt P10828)
# T1 sequence (whole entry): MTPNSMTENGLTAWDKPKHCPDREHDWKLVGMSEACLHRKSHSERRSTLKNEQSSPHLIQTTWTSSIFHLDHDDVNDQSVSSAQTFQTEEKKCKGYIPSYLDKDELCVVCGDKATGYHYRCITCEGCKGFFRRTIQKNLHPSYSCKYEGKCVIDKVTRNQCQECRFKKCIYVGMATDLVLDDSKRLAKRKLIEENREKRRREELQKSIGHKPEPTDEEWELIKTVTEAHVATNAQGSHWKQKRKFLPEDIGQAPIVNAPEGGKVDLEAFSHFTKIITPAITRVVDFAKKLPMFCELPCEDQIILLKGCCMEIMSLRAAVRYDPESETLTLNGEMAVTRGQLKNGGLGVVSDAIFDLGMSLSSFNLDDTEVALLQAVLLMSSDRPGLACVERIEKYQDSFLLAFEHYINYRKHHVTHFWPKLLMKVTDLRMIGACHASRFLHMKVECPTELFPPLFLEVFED
# Assay: qHTS Assay for Inhibitors of the Interaction of Thyroid Hormone Receptor and Steroid Receptor Coregulator 2: Probe Summary. [Related pubchem assays (depositor defined):AID1469, AID1479, AID1567, AID1568, AID1570, AID1571, AID1573, AID2444, AID2447, AID2448, AID2449, AID2455, AID2479, AID2487, AID2490, AID2552]; call rule not given here
# Assay type: functional
row,Compound,Potency
1,CC(OC(=O)c1ccc(S(C)(=O)=O)c([N+](=O)[O-])c1)C(=O)NC1C2CC3CC(C2)CC1C3 (centres undefined),1.4 µM (active)
2,CC1CCN(C(=O)COC(=O)c2ccc(S(C)(=O)=O)c([N+](=O)[O-])c2)CC1,9.8 µM (active)
3,CCC(OC(=O)c1ccc(S(C)(=O)=O)c([N+](=O)[O-])c1)C(=O)NC1C2CC3CC(C2)CC1C3 (centres undefined),1.1 µM (active)
4,CCCC1CCN(C(=O)COC(=O)c2ccc(S(C)(=O)=O)c([N+](=O)[O-])c2)CC1,3.3 µM (active)
